About 83,000 compounds went through this panel and 20% of them were active in at least one assay; those are over-represented in the sample as a whole.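 Results are percent growth after 48 hours of single-concentration exposure. 100 means growth as in untreated cells, lower positive values show inhibition; negative values down to -100 show cell death.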 Unmarked numbers belong to inactive results. The source made the active and inactive calls. Rule for the calls: active = growth percent below 10; inactive = the rest.

The test system of this assay is HL-60(TB) leukemia. The assay can be described thus: NCI-60 one-dose screen, 48 h (100 = growth as untreated, 0 = no growth, -100 = all killed). Particulars: 10 µM unless noted.
As to `CC1=CC(=O)OC1C/C=C(\C)CCC1[C@@]2(C)CCC[C@@](C)(C(=O)O)C2CC[C@@]1(C)O` (stereo not given in full), the growth is 95.8%.

For the compound `Clc1nccc2c(-c3csc(-c4c[nH]c5ccccc45)n3)c[nH]c12`, the growth is 29.4%.

On to `CC[C@H](CC[C@@H](C)[C@H]1CC[C@H]2[C@@H]3CC=C4C[C@@H](OCCc5nn[nH]n5)CC[C@]4(C)[C@H]3CC[C@]12C)C(C)C`, for which the growth was 103%.

With `COc1ccc(CC(=O)c2ccc(O)cc2O)cc1`, the growth was 106%.

As for `O=C1CCC(C(=O)NCCNCCNC(=O)C2CCC(=O)N2)N1` (stereo not given), the growth is 89.2%.

As to `O=C(N/N=C/c1ccccc1O)c1ccccc1Nc1ccnc(C(F)(F)F)c1`, the growth is 7.92% (active).

As to `O=C(Cn1cc(CSc2nc3ccccc3o2)nn1)Nc1ccc([N+](=O)[O-])cc1`, the growth was 98.2%.

`CCN(CC)CCCC(C)Nc1cc(-c2ccc(C(F)(F)F)cc2)c(C#N)c2nc3ccccc3n12` (stereo not given): the growth was -59.8% (active).

Regarding `CN1C2CCC1/C(=C\c1ccc(Cl)cc1)C(=O)/C2=C/c1ccc(Cl)cc1`, the growth is 20.3%.

For `C=C(C)[C@@H]1CC[C@]2(C(=O)O)CC[C@]3(C)[C@H](CC[C@@H]4[C@@]5(C)CCC(N)C(C)(C)[C@@H]5CC[C@]43C)[C@@H]12` (stereo not given in full), the growth is -45.5% (active).

In the case of `CC1(C)CC[C@]2(C(=O)O)CC[C@]3(C)C(=CC[C@@H]4[C@@]5(C)C/C(=C/c6cccnc6)[C@H](O)C(C)(C)[C@@H]5CC[C@]43C)[C@@H]2C1`, the growth was -8.82% [100 µM] (active).

Turning to `C#CC(C)(O)[C@@H]1C[C@H](CC(=O)O)C1(C)C` (stereo not given in full), the growth is 113%.

As to `OC1(c2ccccc2)c2ccccc2N(c2ccccc2)c2ccc(Cl)cc21` (stereo not given), the growth is -22.2% (active).

As for `COc1cc(C(=O)/C=C/c2c(-c3cccs3)nc3sc(C)cn23)cc(OC)c1OC`, the growth is -18.4% (active).

`CC(C)CN(C(=O)c1ccc(Cl)cc1)c1c(N)n(CC(C)C)c(=O)[nH]c1=O`: the growth was 90.8%.

Turning to `O=C1NCC(=O)N(Cc2ccco2)[C@H]1Cc1ccccc1`, the growth is 102%.

Consider `C#CCN1C(=O)c2ccccc2N(CC#C)C12CCN(Cc1cn(CC(=O)Nc3ccccc3C(N)=O)nn1)CC2`, for which the growth is 86.6%.

`Cc1ccc(S(=O)(=O)/C(=C\c2ccc(Cl)cc2)C(=O)c2ccccc2)cc1`: the growth is 97.1%.

For the compound `COc1ccc2nc(-c3ccccc3)cc(C(C)=O)c2c1`, the growth was 84.8%.

As for `CCn1c(SCc2ccc(C)cc2)nnc1-c1nn(-c2ccc(Cl)cc2Cl)c(-c2ccc(Cl)cc2)c1C`, the growth was -13.1% (active).

Consider `N#C/C(=C1\SC(=O)CN1c1ccccc1)c1nc2ccccc2s1`, for which the growth is 92.8%.

For the compound `COc1cc2c(/C=C3\C(=O)Nc4ccccc43)c(C(=O)O)[nH]c2cc1C`, the growth was 110%.

For `N#C/C(=C\c1ccc(Br)cc1)n1nnc2cc(F)c(F)cc21`, the growth is -16.2% (active).

In the case of `C[n+]1c(-c2ccccc2)c2cc(N)ccc2c2ccccc21`, the growth was 59.4%.

As for `O=S(=O)(NCCCNc1nccc(-n2ccc3cccnc32)n1)c1cccc(C(F)(F)F)c1`, the growth is 109%.

The record behind these values is PubChem BioAssay (NCI).
